Bioassay records deposited in PubChem BioAssay by National Center for Advancing Translational Sciences (NCATS).
HCMV antiviral: qHTS Assay for inhibitors of the human cytomegalovirus (HCMV); HFF cells, HCMV-luciferase reporter, 72 h; active compounds read low; activity change, negative = inhibition, % at 57.5 µM; actives 4.5% (n = 410,000); AID 1259415, 2018; in the data active = activity change below about -60%; inconclusive = no clear call, values can overlap the other calls; inactive = above about -39%
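Luciferase read-out from HCMV-luciferase-infected HFFs (MOI 1 PFU/cell) 72 h post infection at 37C; compounds added after 16 h cell attachment; activity normalized between buffer-only basal and Salinomycin (10uM) inhibitor controls.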
AmpC inh detg: qHTS Inhibitors of AmpC Beta-Lactamase (assay with detergent); P00811; AmpC hydrolysis of nitrocefin, absorbance 480 nm, 0.01% Triton; Potency, µM (top dose mostly 114 µM), actives largely listed as inhibitors; actives 0.041% (n = 370,000); AID 485294, 2010; also: nearly all actives have a fitted effect of over 25% in size
Target sequence (P00811 whole entry, looked up): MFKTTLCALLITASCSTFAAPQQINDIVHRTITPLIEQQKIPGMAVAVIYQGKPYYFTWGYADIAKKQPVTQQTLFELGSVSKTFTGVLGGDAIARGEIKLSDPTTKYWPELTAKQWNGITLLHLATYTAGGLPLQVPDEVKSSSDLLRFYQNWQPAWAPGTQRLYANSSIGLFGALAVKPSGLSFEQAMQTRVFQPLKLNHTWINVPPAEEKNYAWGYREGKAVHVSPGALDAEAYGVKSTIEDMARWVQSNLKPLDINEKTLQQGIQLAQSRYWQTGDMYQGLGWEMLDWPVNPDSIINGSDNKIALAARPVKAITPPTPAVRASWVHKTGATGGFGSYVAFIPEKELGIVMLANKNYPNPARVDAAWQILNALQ
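AmpC (5.3 nM in the dispensed reagent) in 20 mM phosphate pH 7.0 with 0.01% (detergent screen) or 0.0001% Triton X-100 was preincubated with compounds for 15 min at room temperature. Nitrocefin was then added from an 800 uM solution, and hydrolysis was followed at 480 nm.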
AmpC no deterg: qHTS Inhibitors of AmpC Beta-Lactamase (assay without detergent); P00811; AmpC nitrocefin hydrolysis, absorbance 480 nm, 0.0001% Triton; Potency, µM (top dose mostly 57.1 µM), hits mostly inhibitors; actives 0.52% (n = 330,000); AID 485341, 2010; also: nearly all actives have a fitted effect of over 20% in size
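AmpC (5.3 nM in the dispensed reagent) in 20 mM phosphate pH 7.0 with 0.01% (detergent screen) or 0.0001% Triton X-100 was preincubated with compounds for 15 min at room temperature. Nitrocefin was then added from an 800 uM solution, and hydrolysis was followed at 480 nm.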
HCV inh: qHTS Assay for Inhibitors of Hepatitis C Virus (HCV) | Huh7.5.1 HCVcc-Cre infection, luciferase reporter, 44 h | Potency, µM (series often up to 41.8 µM), actives largely listed as inhibitors | actives 3.4% (n = 340,000) | AID 651820, 2012
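Luciferase read-out (15 sec integration) after a 15 min room-temperature substrate step quantifies HCVcc-Cre infection. Cells, 1,000 per well, had compound added 4 h post-plating, then virus at ~0.5 moi, and were cultured 44 h.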
FMDV antiviral: High Throughput Screening for Foot and Mouth Disease Virus Antivirals | FMDV antiviral cell-based qHTS | actives 1.2% (n = 410,000) | Potency, µM (titrated, usually from 57.9 µM), most hits filed as inhibitors; calls by dose curve; tested in HEK293T cells; also: read-out not given here; nearly all actives have a fitted effect of over 45% in size
Each line names hits and unclear results; the compound was inactive in the other large screens. Most compounds without a hit are left out; they make up all but 7.3% or so of the library. Unless noted, calls follow the shape of the dose curve; as a rule, active = well fitted curve in the direction sought with a large enough effect; inconclusive = small, poorly fitted or top-dose-only effect, or another doubt; inactive = no such curve, though single readings can be large; an effect the other way counts as inactive or inconclusive.

Cc1cc(C)nc(Sc2ccc([N+](=O)[O-])cc2[N+](=O)[O-])n1	HCMV antiviral inconclusive, FMDV antiviral 7.1µM
O=C(NCCCn1ccnc1)Nc1ccc(Cl)c(Cl)c1	HCMV antiviral -106
Cc1cc(C)n(/C(=C\N(C)C)C(=O)c2ccc(Cl)cc2)n1	HCMV antiviral -61
Cc1ccc(C(=O)NNC(=O)c2ccccc2O)cc1S(=O)(=O)N1CCCCC1	AmpC inh detg inconclusive, AmpC no deterg 8.9µM, HCV inh 13µM
COc1ccc(NC(=O)c2oc3c(c2C)-c2nn(Cc4ccccc4Cl)cc2CC3)cc1OC	HCMV antiviral -64 (no result: AmpC no deterg, HCV inh)
COc1ccc(C(CCNCc2ccc(F)cc2)c2ccc(F)cc2)cc1 (stereo not drawn)	HCMV antiviral inconclusive, HCV inh inconclusive
CCCOc1ccc(NC(=O)C(=O)NCCCn2ccnc2)cc1	none
CCOC(=O)c1c(NC(=O)COC(=O)c2cccnc2OCC)sc(C(=O)N(CC)CC)c1C	HCV inh inconclusive, FMDV antiviral 16µM (no result: AmpC inh detg)
Cn1c(Cc2ccccc2)nc2cnc(Nc3cccc(C(F)(F)F)c3)cc21	none (no result: AmpC inh detg, AmpC no deterg, HCV inh, FMDV antiviral)
Cc1nc2c([N+](=O)[O-])c(C)c(C)cc2[nH]1	AmpC inh detg inconclusive
NC(=O)c1ccc(NC(=O)COc2coc(CN3CCc4ccccc4C3)cc2=O)cc1	none
COc1ccc2c(c1)CCc1cc(C(=O)N3CCN(c4ccc(N5CCOCC5)nn4)CC3)sc1-2	AmpC inh detg inconclusive, HCV inh 10µM, FMDV antiviral inconclusive (no result: HCMV antiviral)
Nc1ccccc1C(=O)OCCc1ccccc1	none
Cc1ccc2oc(=O)c3cc(C(=O)Nc4cccc(C#N)c4)sc3c2c1	none (no result: AmpC no deterg, HCV inh)
Cc1ccccc1C(=O)Nc1ccc2c(c1)CCCN2C(=O)c1cccs1	HCMV antiviral active, HCV inh inconclusive
Fc1ccccc1/C=C/c1ccc2ccccc2n1	AmpC inh detg inconclusive, FMDV antiviral 10µM
Cc1nn2c(NCCCN(C)C)c3c(nc2c1-c1ccccc1)CCC3	AmpC inh detg inconclusive, HCV inh inconclusive
CCn1cc(C(=O)O)c(=O)c2cc(F)c(N3CCN(C(=O)Nc4ccccc4)CC3)cc21	HCMV antiviral -84
Cc1ccccc1-c1cc(C(=O)NCc2cccc(Br)c2)n(CC2CC(c3cccnc3)=NO2)n1 (stereo not drawn)	HCV inh inconclusive (no result: AmpC inh detg)
CCCCNC(=O)c1nc2ccccc2nc1-c1cccc(Br)c1	none (no result: AmpC inh detg, AmpC no deterg, HCV inh, FMDV antiviral)
CCOc1ccc(/C=C/C(O)=C2/C(=O)N(C)C3(C)CC2c2ccccc2O3)cc1OC (stereo not drawn)	HCMV antiviral -98, HCV inh inconclusive, FMDV antiviral inconclusive
O=C(NNc1ccccc1)Nc1cc(Cl)ccc1Cl	HCV inh inconclusive (no result: AmpC inh detg, AmpC no deterg)
O=S(=O)(Cc1ccccc1)Oc1ccccc1	HCMV antiviral -63
COc1ccccc1C(=O)Nc1c(C(=O)Nc2cc(Cl)ccc2C)sc2nc(C)cc(C)c12	HCMV antiviral -102 (no result: AmpC no deterg, HCV inh)
CC(C)c1ccc(NC(=O)c2cc(S(=O)(=O)NCc3ccccc3Cl)ccc2F)cc1	HCMV antiviral -81.6 (no result: AmpC no deterg, HCV inh)
O=C(Nc1c(C(=O)N2CCC(N3CCCCC3)CC2)oc2ccccc12)c1ccc(F)cc1	HCV inh 13µM
CCOC(=O)Cn1c(=NC(=O)CSC(C)=O)sc2cc(F)ccc21	AmpC inh detg inconclusive, AmpC no deterg 35µM
Oc1ccc(N2CCN(C(c3cccnc3)c3nnnn3Cc3ccccc3)CC2)cc1 (stereo not drawn)	AmpC inh detg inconclusive (no result: FMDV antiviral)
C=CCC1C=CCC(CC=C)N1C(=O)c1ccccc1[N+](=O)[O-] (stereo not drawn)	HCV inh 18µM
O=C1NC(=O)N(C2CCCCC2)CC1Br (stereo not drawn)	none (no result: AmpC inh detg, AmpC no deterg)
O=C(Nc1ccccn1)C1CCN(S(=O)(=O)c2ccc3c(c2)OCCCO3)CC1	HCMV antiviral inconclusive, AmpC inh detg inconclusive, FMDV antiviral inconclusive
COC(=O)C1C(=O)c2c([nH]c(C(=O)OCC3CCCO3)c2C)CC1C (stereo not drawn)	AmpC inh detg inconclusive, AmpC no deterg 10µM, HCV inh inconclusive
CS(=O)(=O)c1cccc(C(=O)Nc2ccc(S(=O)(=O)N3CCCCC3)cc2)c1	HCMV antiviral -63.3, HCV inh 4.47µM
CCOc1ccc(CCN2C(=S)N([C@@H](CC(C)C)CN3CCCC3CN3C(=S)NC[C@@H]3Cc3ccc(O)cc3)C[C@@H]2CC(C)C)cc1 (stereo partly drawn)	HCMV antiviral inconclusive, HCV inh inconclusive (no result: AmpC inh detg, AmpC no deterg)
O=C(Nc1ccc(Cl)c(Cl)c1)N1N=CCC1c1ccccc1 (stereo not drawn)	HCMV antiviral -66, HCV inh 10µM
CN(CC1CCOCC1)C(=O)CC1C(=O)NCCN1CC(c1ccccc1)c1ccccc1 (stereo not drawn)	none
O=C(CCCn1c(=O)c2cccn2c2ccccc21)NCCc1ccc(Cl)cc1	none (no result: AmpC no deterg, HCV inh)
CCc1c(C#N)sc(C(N)=O)c1CC	HCMV antiviral -74, AmpC inh detg inconclusive
CC(=Nc1ccc(C)cc1C)c1sc2ccccc2c1O	HCV inh inconclusive
CCS(=O)(=O)c1ncc(Cl)c(C(=O)Nc2ccc(S(=O)(=O)N3CCC(C)CC3)cc2)n1	HCMV antiviral -100, AmpC inh detg inconclusive, HCV inh inconclusive, FMDV antiviral 14µM
CCOC(=O)c1ccc(NC(=O)NCCc2ccccc2OC)cc1	FMDV antiviral inconclusive
COc1cc(-c2nnc(CSc3nnc(Nc4ccc(C(C)C)cc4)s3)o2)cc(OC)c1OC	HCV inh 7.1µM
NC[C@H](Cc1ccccc1)NCCCCC1CCCCC1	HCV inh inconclusive
CCCNC(=O)c1ccc(SCC(=O)N(CC)CC)c([N+](=O)[O-])c1	HCMV antiviral -67.4, AmpC inh detg inconclusive, HCV inh inconclusive
CCCc1cc(=O)[nH]c2nnc(SCC(=O)NC3CCCC3)n12	AmpC inh detg inconclusive, AmpC no deterg 18µM
CCc1cc(=O)oc2cc(C)cc(OCC(=O)NC(Cc3c[nH]c4ccc(O)cc34)C(=O)O)c12 (stereo not drawn)	none
COc1cccc(NC(=O)c2ccc(NCCCN3CC(C)CC(C)C3)c([N+](=O)[O-])c2)c1 (stereo not drawn)	HCV inh 7.94µM
Cc1ccc(Cl)cc1N(CC(=O)NCc1ccccc1)S(C)(=O)=O	none
O=C(C1COc2ccccc2O1)N(Cc1cccnc1)c1nc2ccc(Cl)cc2s1 (stereo not drawn)	none (no result: AmpC no deterg, HCV inh)
COc1ccc(N(CC(O)Cn2c(C)nc3ccccc32)S(=O)(=O)c2ccc(C)cc2)cc1 (stereo not drawn)	AmpC inh detg inconclusive
O=C(c1cccc(S(=O)(=O)N2CCCC2)c1)c1cccc(S(=O)(=O)N2CCCC2)c1	HCMV antiviral -74.1, HCV inh inconclusive, FMDV antiviral inconclusive
COCCn1c(=NC(=O)CSC(C)=O)sc2cc(F)ccc21	none
O=C(COc1ccccc1)Nc1c(C(=O)N2CCC(N3CCCCC3)CC2)oc2ccccc12	HCMV antiviral -70
N=C1/C(=C\c2ccc(-c3ccc(C(=O)O)cc3)o2)C(=O)N=C2SC=C(c3ccccc3)N12	FMDV antiviral inconclusive
CN(CCC(=O)Nc1ccc(Cl)cc1)Cc1ccccc1	none
COc1ccc(CN(CCNC(=O)CCCCC(=O)NCCN(Cc2ccc(OC)cc2)C(C)C)C(C)C)cc1	HCMV antiviral inconclusive, HCV inh 11.2µM (no result: AmpC inh detg, AmpC no deterg)
COc1ccc(CCNC(=O)C23CCC(C)(C(=O)O2)C3(C)C)cc1OC (stereo not drawn)	none
O=C(Cc1cccs1)NNC(=S)NCc1ccco1	none
